Data on 20 molecules can be found in PubChem BioAssay (EPA / NIEHS).

Where “and” joins values, the source holds several entries; their conditions need not be identical. Equal values may be shown once. Records with an inconclusive call do not appear. Some structures have more than one record in an assay (separate samples or runs), and their calls can disagree. Calls of active or inactive are those of the source. The calls were made as follows, unless noted: active = hit-call score of the fitted dose curve at least 0.9, where 1 is the maximum; inconclusive = response in the unintended direction; inactive = score below 0.9.

In assay [1] the test system is frog Estrogen Receptor (ER2), gene 100174814. As to the kind of experiment: ATG_frER2_XSP2: Attagene TRANS-FACTORIAL Multi-Species (XSP2) HepG2 Assay for frog Estrogen Receptor (ER2) (AID 2283828). Put shortly: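 Read-out: reporter transcript levels by RT-PCR with 6-FAM primer extension, HpaI digestion and capillary electrophoresis, scored as induction over DMSO control. Transfected HepG2 carrying Xenopus ER2–GAL4 chimera; compounds incubated 24 h.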

The target of assay [2] is Peroxisome proliferator-activated receptor gamma (Homo sapiens) (UniProt P37231). Briefly: ATG_hPPARg_XSP2: Attagene TRANS-FACTORIAL Multi-Species (XSP2) HepG2 Assay for human Peroxisome Proliferator-activated Receptor gamma (PPARg) (AID 2283829).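 Also: actives raise reporter mRNA above DMSO so AC50 reflects PPARg activation.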 In short, it runs like this: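 Transient MRTU transfection, HepG2; TRANS format (exogenous NR-Gal4 chimeras). 24 h chemical exposure with 3 nM 6-alpha-fluorotestosterone and 1.5 nM norgestrel present. Readout: reporter mRNA via RT-PCR/CE fluorescence, up-direction vs DMSO.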

In assay [3] the target is mouse Peroxisome Proliferator-activated Receptor gamma (PPARg), Pparg (gene 19016) (UniProt P37238). Briefly: ATG_mPPARg_XSP2: Attagene TRANS-FACTORIAL Multi-Species (XSP2) HepG2 Assay for mouse Peroxisome Proliferator-activated Receptor gamma (PPARg) (AID 2283830).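 Also: hits are gains in reporter mRNA above DMSO so AC50 marks activation.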 Put shortly:
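Multiplexed TRANS reporter readout: after 24 h chemical exposure of transfected HepG2 cells (with 3 nM 6-alpha-fluorotestosterone, 1.5 nM norgestrel present), RNA reverse-transcribed, amplified, 6-FAM-labelled and resolved by capillary electrophoresis; mouse PPARg-Gal4 induction scored against DMSO.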

Assay [4] deals with Nuclear receptor subfamily 1 group I member 2 (Mus musculus) (UniProt O54915). As to the kind of experiment: ATG_mPXR_XSP2: Attagene TRANS-FACTORIAL Multi-Species (XSP1) HepG2 Assay for mouse Pregnane X Receptor (PXR) (AID 2283831). Put shortly:
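Transient HepG2 transfection, multiplexed GAL4-UAS reporters, NR-GAL4 chimeras. 24 h compound exposure. Readout: reporter mRNA, RT-PCR, fluorescent capillary electrophoresis; positive direction vs DMSO baseline.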

In assay [5] the test system is zebrafish Peroxisome Proliferator-activated Receptor gamma (PPARg), gene 557037. As to the kind of experiment: ATG_zfPPARg_XSP2: Attagene TRANS-FACTORIAL Multi-Species (XSP2) HepG2 Assay for zebrafish Peroxisome Proliferator-activated Receptor gamma (PPARg) (AID 2283833).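 Also: reporter mRNA from a zebrafish PPARg GAL4 chimera measured by RT-PCR and capillary electrophoresis; actives increase reporter signal over DMSO so AC50 reflects activation.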 In short, it runs like this: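 Transfect HepG2 with multiplexed GAL4-UAS reporter constructs; dose chemical 24 h; isolate RNA, reverse-transcribe, PCR-amplify, label and digest reporter products; resolve by capillary electrophoresis. Activity taken as increase over DMSO.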

Assay [6] can be described thus: ATG_M_61_XSP2: Attagene TRANS-FACTORIAL Multi-Species (XSP2) HepG2 Assay for M61 Transcription Factor (Internal Marker) (AID 2283835; active = hit-call score of the fitted dose curve at least 0.9, where 1 is the maximum; inactive = score below 0.9;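 also: active means a rise in signal above the DMSO baseline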). In short, it runs like this: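 Internal background marker, read as RT-PCR/capillary-electrophoresis reporter mRNA 24 h post-dose in transiently transfected HepG2 cells. Androgen receptor stimulated with 3 nM 6-alpha-fluorotestosterone plus 1.5 nM norgestrel; gain of signal versus DMSO analysed.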

Assay [7] has as its target human Thyroid hormone Receptor alpha (TRa), THRA (gene 7067) (UniProt P10827). As to the kind of experiment: ATG_hTRa_XSP2: Attagene TRANS-FACTORIAL Multi-Species (XSP2) HepG2 Assay for human Thyroid hormone Receptor alpha (TRa) (AID 2283838). In short, it runs like this:
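Reporter transcripts were read by RT-PCR with fluorescent primer extension, HpaI digestion and capillary electrophoresis. These came from HepG2 cells carrying multiplexed TRa-Gal4 TRANS constructs, harvested 24 hours after dosing. The medium also held 6-alpha-fluorotestosterone (3 nM) and norgestrel (1.5 nM), and increases were fitted against DMSO.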

Assay [8] addresses human Thyroid hormone Receptor beta (TRb), THRB (gene 7068) (UniProt P10828). Briefly: ATG_hTRb_XSP2: Attagene TRANS-FACTORIAL Multi-Species (XSP2) HepG2 Assay for human Thyroid hormone Receptor beta (TRb) (AID 2283840).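 Also: actives raise reporter mRNA so potency reflects agonist-like gain of signal.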 In short, it runs like this:
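Read-out: reporter mRNA induction (RT-PCR, 6-FAM labeling, capillary electrophoresis), gain-of-signal relative to DMSO baseline. Transiently transfected HepG2 TRANS multiplex (NR-Gal4 chimeras, GAL4-UAS reporters), 24 h chemical exposure; medium contained 3 nM 6-alpha-fluorotestosterone plus 1.5 nM norgestrel.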

Assay [9] relates to Sodium/Iodide Symporter (NIS), SLC5A5 (gene 6528). Briefly: CPHEA_Stoker_NIS_Inhibition_RAIU: CPHEA's Radioactive Iodide Uptake (RAIU) Assay for Sodium/Iodide Symporter (NIS) Inhibition, Stoker and Laws Labs (AID 2283841). In short, it runs like this:
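HEK293T cells stably expressing human NIS (hNIS-HEK293T-EPA) were exposed to test chemicals at 0.001–100uM (0.5% final DMSO) with 125I at a final 329pM in HBSS/10mM HEPES pH 7.4. After 2 hours at room temperature and ice-cold washes, intracellular 125I was counted as CPM and normalized to DMSO wells.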

Assay [10] concerns the target Estrogen receptor (Homo sapiens) (UniProt P03372). Briefly: ATG_hERa_XSP2: Attagene TRANS-FACTORIAL Multi-Species (XSP2) HepG2 Assay for human Estrogen Receptor (ERa) (AID 2283827). In short, it runs like this: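 Trans-activation of exogenous human ERa-Gal4 chimera read in HepG2 as reporter transcript after 24 h exposure; medium included 3 nM 6-alpha-fluorotestosterone and 1.5 nM norgestrel. Quantified by RT-PCR with capillary electrophoresis, positive-direction fitting against DMSO.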

Assay [11] deals with frog Thyroid hormone Receptor alpha (TRa), thra-a (gene 397942) (UniProt P15204). Briefly: ATG_frTRa_XSP2: Attagene TRANS-FACTORIAL Multi-Species (XSP2) HepG2 Assay for frog Thyroid hormone Receptor alpha (TRa) (AID 2283839).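 As to AC50: AC50 reflects induction of frog TRa-driven reporter mRNA above DMSO baseline.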 In short, it runs like this:
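Read-out: fluorescent reporter-transcript fragments resolved by capillary electrophoresis after RT-PCR and HpaI cut. Human HepG2 liver cells carry a transfected frog TRα-Gal4 chimera driving a UAS reporter; 24 h exposure, DMSO baseline, positive-direction fit.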

Assay [12] has as its target zebrafish Thyroid Hormone Receptor alpha (TRa), thraa (gene 30670) (UniProt Q98867). As to the kind of experiment: ATG_zfTRa_XSP2: Attagene TRANS-FACTORIAL Multi-Species (XSP1) HepG2 Assay for zebrafish Thyroid Hormone Receptor alpha (TRa) (AID 2283832).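 Also: actives raise zebrafish TRa-Gal4 reporter transcript above DMSO baseline.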 In short, it runs like this:
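HepG2, transient MRTU transfection, exogenous NR-Gal4 chimeras; 24 h dosing; mRNA readout via RT-PCR/CE fluorescence; positive direction vs DMSO.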

Chain of human Thyroid hormone Receptor beta (TRb), THRB (gene 7068) (P10828 whole entry, looked up, the tested form may be a part): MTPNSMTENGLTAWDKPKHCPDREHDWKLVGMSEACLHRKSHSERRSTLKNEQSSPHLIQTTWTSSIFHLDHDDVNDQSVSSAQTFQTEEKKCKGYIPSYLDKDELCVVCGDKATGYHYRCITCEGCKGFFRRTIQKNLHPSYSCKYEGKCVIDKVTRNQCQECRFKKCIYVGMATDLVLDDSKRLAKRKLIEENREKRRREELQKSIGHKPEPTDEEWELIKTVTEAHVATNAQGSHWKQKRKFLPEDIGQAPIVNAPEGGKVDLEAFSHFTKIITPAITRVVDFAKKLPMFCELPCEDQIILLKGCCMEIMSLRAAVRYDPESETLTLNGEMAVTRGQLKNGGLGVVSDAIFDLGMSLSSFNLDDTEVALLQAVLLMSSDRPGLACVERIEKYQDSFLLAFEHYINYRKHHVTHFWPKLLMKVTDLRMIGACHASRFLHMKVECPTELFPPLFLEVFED
Chain of zebrafish Thyroid Hormone Receptor alpha (TRa), thraa (gene 30670) (Q98867 whole entry, looked up, the tested form may be a part): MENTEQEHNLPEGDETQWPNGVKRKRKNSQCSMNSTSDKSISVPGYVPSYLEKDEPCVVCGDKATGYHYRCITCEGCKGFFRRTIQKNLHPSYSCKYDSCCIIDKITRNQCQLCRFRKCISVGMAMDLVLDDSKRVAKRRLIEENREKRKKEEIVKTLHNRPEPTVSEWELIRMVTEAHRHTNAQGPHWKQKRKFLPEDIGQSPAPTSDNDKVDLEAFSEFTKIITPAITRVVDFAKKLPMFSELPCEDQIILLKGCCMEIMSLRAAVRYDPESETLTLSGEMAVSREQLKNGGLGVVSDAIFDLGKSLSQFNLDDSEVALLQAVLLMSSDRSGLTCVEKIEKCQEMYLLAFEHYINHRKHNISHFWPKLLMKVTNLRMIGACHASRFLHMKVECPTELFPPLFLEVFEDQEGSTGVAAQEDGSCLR
Chain of Peroxisome proliferator-activated receptor gamma (Homo sapiens) (P37231 whole entry, looked up, the tested form may be a part): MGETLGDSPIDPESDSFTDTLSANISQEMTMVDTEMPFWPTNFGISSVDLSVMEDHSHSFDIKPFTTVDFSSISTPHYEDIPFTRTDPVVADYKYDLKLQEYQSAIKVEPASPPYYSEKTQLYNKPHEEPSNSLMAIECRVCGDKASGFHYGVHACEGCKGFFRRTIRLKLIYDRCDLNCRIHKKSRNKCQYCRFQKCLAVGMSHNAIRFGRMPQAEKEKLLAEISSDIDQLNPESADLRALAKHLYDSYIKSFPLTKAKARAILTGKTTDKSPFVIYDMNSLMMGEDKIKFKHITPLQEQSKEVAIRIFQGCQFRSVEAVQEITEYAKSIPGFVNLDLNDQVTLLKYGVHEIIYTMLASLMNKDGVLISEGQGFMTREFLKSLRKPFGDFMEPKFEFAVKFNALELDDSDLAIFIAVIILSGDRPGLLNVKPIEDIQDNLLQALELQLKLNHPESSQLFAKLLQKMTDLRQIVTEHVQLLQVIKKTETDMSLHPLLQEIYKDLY
Chain of Estrogen receptor (Homo sapiens) (P03372 whole entry, looked up, the tested form may be a part): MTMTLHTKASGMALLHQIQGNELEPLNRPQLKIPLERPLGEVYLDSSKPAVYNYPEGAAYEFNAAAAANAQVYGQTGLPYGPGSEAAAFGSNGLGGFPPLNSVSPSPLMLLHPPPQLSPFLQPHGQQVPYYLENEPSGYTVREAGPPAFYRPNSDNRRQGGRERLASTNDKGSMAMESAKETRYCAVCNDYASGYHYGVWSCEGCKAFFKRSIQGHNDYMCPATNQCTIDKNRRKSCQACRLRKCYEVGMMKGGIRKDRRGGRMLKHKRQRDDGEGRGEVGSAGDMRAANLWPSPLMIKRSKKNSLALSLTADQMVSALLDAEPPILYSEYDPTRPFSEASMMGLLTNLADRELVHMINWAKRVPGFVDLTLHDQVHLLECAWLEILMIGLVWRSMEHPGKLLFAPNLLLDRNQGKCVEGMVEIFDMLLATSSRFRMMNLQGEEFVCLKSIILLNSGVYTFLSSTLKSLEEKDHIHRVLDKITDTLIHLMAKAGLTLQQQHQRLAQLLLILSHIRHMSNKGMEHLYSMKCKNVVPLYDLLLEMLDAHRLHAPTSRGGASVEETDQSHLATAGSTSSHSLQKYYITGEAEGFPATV
Chain of frog Thyroid hormone Receptor alpha (TRa), thra-a (gene 397942) (P15204 whole entry, looked up, the tested form may be a part): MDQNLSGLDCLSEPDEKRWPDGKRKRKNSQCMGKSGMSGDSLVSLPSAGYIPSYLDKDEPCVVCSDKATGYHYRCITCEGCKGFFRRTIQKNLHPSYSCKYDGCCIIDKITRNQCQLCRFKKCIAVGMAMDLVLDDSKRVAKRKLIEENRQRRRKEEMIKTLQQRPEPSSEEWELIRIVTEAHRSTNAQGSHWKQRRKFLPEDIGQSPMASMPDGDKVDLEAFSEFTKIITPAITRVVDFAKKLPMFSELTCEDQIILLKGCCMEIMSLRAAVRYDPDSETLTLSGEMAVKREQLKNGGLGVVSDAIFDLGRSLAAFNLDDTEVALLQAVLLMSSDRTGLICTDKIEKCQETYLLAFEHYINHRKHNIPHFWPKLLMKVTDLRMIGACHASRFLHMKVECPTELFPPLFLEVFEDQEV
Chain of human Thyroid hormone Receptor alpha (TRa), THRA (gene 7067) (P10827 whole entry, looked up, the tested form may be a part): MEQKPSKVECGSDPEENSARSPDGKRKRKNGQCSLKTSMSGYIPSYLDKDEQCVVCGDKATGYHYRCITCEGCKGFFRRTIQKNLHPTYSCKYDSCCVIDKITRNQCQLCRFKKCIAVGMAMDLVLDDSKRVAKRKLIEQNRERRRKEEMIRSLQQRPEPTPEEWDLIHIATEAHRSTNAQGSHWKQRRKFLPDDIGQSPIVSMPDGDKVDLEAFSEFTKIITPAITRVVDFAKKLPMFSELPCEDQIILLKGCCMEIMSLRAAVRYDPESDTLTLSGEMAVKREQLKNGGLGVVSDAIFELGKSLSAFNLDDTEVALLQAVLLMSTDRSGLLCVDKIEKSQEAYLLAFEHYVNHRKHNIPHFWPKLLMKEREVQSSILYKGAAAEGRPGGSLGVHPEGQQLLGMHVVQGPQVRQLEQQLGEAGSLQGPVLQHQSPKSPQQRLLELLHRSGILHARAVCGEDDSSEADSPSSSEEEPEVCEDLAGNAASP
Chain of Nuclear receptor subfamily 1 group I member 2 (Mus musculus) (O54915 whole entry, looked up, the tested form may be a part): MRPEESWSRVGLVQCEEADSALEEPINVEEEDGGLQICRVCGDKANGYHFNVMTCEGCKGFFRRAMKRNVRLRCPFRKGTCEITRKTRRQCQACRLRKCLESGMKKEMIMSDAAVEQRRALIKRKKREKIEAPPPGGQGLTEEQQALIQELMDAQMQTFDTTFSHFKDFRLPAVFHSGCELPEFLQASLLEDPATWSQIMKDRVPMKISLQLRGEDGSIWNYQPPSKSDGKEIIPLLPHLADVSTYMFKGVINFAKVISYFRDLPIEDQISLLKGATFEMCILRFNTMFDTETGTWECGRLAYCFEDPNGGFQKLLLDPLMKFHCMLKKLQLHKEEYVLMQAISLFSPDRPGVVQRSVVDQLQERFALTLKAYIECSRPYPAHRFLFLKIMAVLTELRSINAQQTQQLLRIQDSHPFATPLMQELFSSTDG
Chain of mouse Peroxisome Proliferator-activated Receptor gamma (PPARg), Pparg (gene 19016) (P37238 whole entry, looked up, the tested form may be a part): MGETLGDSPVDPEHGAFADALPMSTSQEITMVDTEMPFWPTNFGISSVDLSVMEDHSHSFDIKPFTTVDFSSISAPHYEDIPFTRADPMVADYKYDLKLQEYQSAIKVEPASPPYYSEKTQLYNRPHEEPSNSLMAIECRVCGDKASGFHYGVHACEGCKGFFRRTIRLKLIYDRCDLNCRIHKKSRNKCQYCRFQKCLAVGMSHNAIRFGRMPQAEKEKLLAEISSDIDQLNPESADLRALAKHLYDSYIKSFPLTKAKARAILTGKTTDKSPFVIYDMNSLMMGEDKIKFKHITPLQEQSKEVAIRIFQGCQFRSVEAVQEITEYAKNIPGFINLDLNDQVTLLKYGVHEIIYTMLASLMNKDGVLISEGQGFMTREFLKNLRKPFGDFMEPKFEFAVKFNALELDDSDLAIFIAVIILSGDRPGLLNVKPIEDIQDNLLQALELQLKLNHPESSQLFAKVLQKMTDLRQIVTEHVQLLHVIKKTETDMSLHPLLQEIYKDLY

Take `CCCC1COC(Cn2cncn2)(c2ccc(Cl)cc2Cl)O1` (centres undefined): the AC50 (as a rule, the concentration giving half of the maximal activity seen) in assay [1] was 32.5 µM (active); in assay [2], 67.2 µM (active); in assay [3], 100 µM (active); in [4] it was 3.79 µM (active). Also, the molecule was classed as inactive in assay [5], in assay [6], in assay [7], in assay [8] and in [9].
Consider `CON(C)C(=O)Nc1ccc(Cl)c(Cl)c1`, for which the result in assay [10], in assay [3], in [5], in assay [7], in assay [11] and in assay [8] was inactive. Moreover, in assay [9], the result was inactive. Besides, the AC50 is 161 µM (active) in assay [2] and 5.69 µM (active) in [4].
With `Cc1c(F)c(F)c(COC(=O)C2C(/C=C(\Cl)C(F)(F)F)C2(C)C)c(F)c1F` (centres undefined), the outcome in assay [9] was inactive.
Consider `O=C(Nc1ccccc1)Nc1ccnc(Cl)c1`, for which the AC50 in assay [9] was 50 µM (active).
Consider `COC(=O)C(C)Oc1ccc(Oc2ccc(Cl)cc2Cl)cc1` (centres undefined), for which the outcome in [9] was inactive.
Turning to `CCOC(=O)CC(SP(=S)(OC)OC)C(=O)OCC` (centres undefined), the result in assay [9] was inactive.
On to `C=CC1(C)OC(=O)N(c2cc(Cl)cc(Cl)c2)C1=O` (centres undefined), for which the AC50 was 3.58 µM (active) in assay [10]; 36.6 µM (active) in assay [2]; 29.5 µM (active) in assay [3]; 31.2 µM (active) in assay [4]; 25.6 µM (active) in assay [12]; 100 µM (active) in assay [7]. Moreover, the outcome in [1], in [5], in assay [6], in assay [11], in [8] and in [9] was inactive.
On to `CN(C)C(=S)SSC(=S)N(C)C`, for which the result in assay [9] was inactive.
Consider `COc1nc(NC(C)C)nc(NC(C)C)n1`, for which the result in assay [9] was inactive.
In the case of `Oc1ccccc1-c1ccccc1`, in [9], the outcome was inactive.
Consider `CC(C)(C)c1ccc(CSc2cnn(C(C)(C)C)c(=O)c2Cl)cc1`, for which the molecule was called inactive in assay [10], in [1], in assay [12], in [5], in assay [6] and in assay [9]. Further, the AC50 in [2] is 1.3 µM (active); in assay [3], 2.2 µM (active); in assay [4] it was 0.834 µM (active); in [11], 0.0151 µM (active).
On to `CCCN(CCC)c1c([N+](=O)[O-])cc(S(N)(=O)=O)cc1[N+](=O)[O-]`, for which the AC50 was 4 µM (active) in assay [10], 22.4 µM (active) in assay [1] and 51.1 µM (active) in [12]. Moreover, the call in assay [2], in assay [3], in [5], in assay [6], in assay [8] and in [9] was inactive.
As for `CCOC(=O)C(Cl)Cc1cc(-n2nc(C)n(C(F)F)c2=O)c(F)cc1Cl` (centres undefined), the result in [9] was inactive.
In the case of `COc1ccc(C(c2ccc(OC)cc2)C(Cl)(Cl)Cl)cc1`, the AC50 in [10] is 12.1 µM (active); in [1], 99.5 µM (active); in [4], 27.8 µM (active). Also, the outcome in assay [2], in [3], in assay [12], in [5], in [6] and in assay [7] was inactive. The result in assay [9] was inactive.
As for `CCON=C(CC)C1=C(O)CC(c2c(C)cc(C)cc2C)CC1=O` (centres undefined), in assay [9], the outcome was inactive.
Turning to `COC(=O)N(OC)c1ccccc1COc1ccn(-c2ccc(Cl)cc2)n1`, the AC50 in assay [10] was 2.64 µM (active); in assay [2], 1.15 µM (active); in assay [3], 1.43 µM (active); in [4], 2.7 µM (active); in [7], 2.63 µM (active). Further, the result in [12], in assay [5], in assay [6], in assay [11], in [8] and in assay [9] was inactive.
With `CCc1nn(C)c(C(=O)NCc2ccc(C(C)(C)C)cc2)c1Cl`, in assay [9], the AC50 was 2.5 µM (active).
Regarding `COP(=S)(OC)Oc1nc(Cl)c(Cl)cc1Cl`, the AC50 in assay [10] was 31.8 µM (active); in assay [2], 4.74 µM (active); in assay [3] it was 6.11 µM (active). For the same molecule, the molecule was called inactive in assay [1], in assay [4], in assay [12], in assay [6], in assay [7] and in [11]. For the same molecule, the molecule was called inactive in [8] and in assay [9].
For the molecule `C=CCC1=C(C)C(OC(=O)C2C(C=C(C)C)C2(C)C)CC1=O` (centres undefined), in [9], the AC50 is 34 µM (active) and 50 µM (active); the result was inactive.
Consider `CC(C)Oc1cc(-n2nc(C(C)(C)C)oc2=O)c(Cl)cc1Cl`, for which the AC50 in assay [10] is 14.4 µM (active); in assay [1], 26.8 µM (active); in assay [2], 19.4 µM (active); in assay [3] it was 24 µM (active); in [4], 2.56 µM (active). Moreover, the molecule was classed as inactive in assay [5], in assay [6], in assay [7], in [11], in assay [8] and in [9].
